Sm TGR inh: inhibitors of Schistosoma mansoni thioredoxin glutathione reductase | Q962Y6 | purified TGR, DTNB reduction, TNB absorbance 405 nm | Potency, µM (titrated, usually from 114 µM), for inactives: top-dose activity change, negative = inhibition, most hits filed as inhibitors | 3% of 360,000 active; further: on the % scale 0 is the no-effect control and ±100 the full control effect; nearly all actives have a fitted effect of over 60% in size
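TGR 20 nM + NADPH 100 uM (dispensed conc.), cpd preinc 15 min RT; start with NADPH (500 uM addition) then DTNB (15 mM addition). Kinetic TNB absorbance, 405 nm filter. Four-parameter Hill fit across titration.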
Pf growth 48h: P. falciparum growth inhibition at 48 hours (one generation); P. falciparum luciferase growth in erythrocytes, 48 h; Potency, µM (series often up to 28.7 µM), without a hit: at the highest dose activity change, negative = inhibition, actives largely listed as inhibitors; 5.9% of 310,000 active; AID 504832; further: on the % scale 0 is the no-effect control and ±100 the full control effect
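A one-generation exposure of luciferase-tagged malaria parasites in RPMI 1640/Albumax erythrocyte culture, 37 C and 5% CO2. Inhibition is inferred from decreased luminescence after adding detection reagent.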
AMA1-RON2 inh: AMA1-RON2 (P. falciparum) interaction inhibition; AlphaScreen AMA1-biotinylated RON2 peptide binding; Potency, µM (doses to about 58.2 µM), without a hit: top-dose activity change, negative = inhibition, most hits filed as inhibitors; 0.2% of 360,000 active; AID 720542;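 further: 0% = vehicle wells and -100% = peptide control; nearly all actives have a fitted effect of over 45% in size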
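AMA1 (3D7) with his tag at 25 nM final met compounds first, then biotinylated RON2 peptide at 25 nM; detection used donor plus acceptor beads, 10 µg/mL apiece, read by AlphaScreen after 30 min at room temperature.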
NS1 function inh: blocks influenza NS1 protein function; 0.4% of 270,000 active; Potency, µM (doses to about 46.1 µM), without a hit: top-dose activity, positive = more growth; calls by dose curve; further: actives are rising curves; nearly all actives have a fitted effect of over 50% in size
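Recovery from NS1-induced slow growth read by OD600 in budding yeast switched to galactose assay medium (pH 6.0, -URA) at 1:100 dilution. Compound 23 nl per well; the matching strain lacking NS1 serves as control.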
Pf growth 96h: P. falciparum growth inhibition at 96 hour, primary screen for plastid delayed-death inhibitors; P. falciparum luciferase reporter growth, 96 h; Potency, µM (top dose mostly 28.7 µM), for the others: at the highest dose activity change, negative = inhibition, hits mostly inhibitors; 6.9% of 320,000 active; AID 504834; further: on the % scale 0 is the no-effect control and ±100 the full control effect
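Readout is luminescence from an integrated firefly luciferase in P. falciparum. Red cells, 2% hematocrit and 0.05% parasitemia final, were cultured with compound through two parasite generations (96 hours) at 37 C, 5% CO2.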
An asterisk follows results filed as active; ? = inconclusive; . = no result given; [ ] = dose if it differs, or a comment. This is a sample that favours compounds with a hit; in the whole collection about 11% have one here. Unless noted, the call rests on the fitted dose curve; in most records, active means well fitted curve in the direction sought with a large enough effect; inconclusive means small, poorly fitted or top-dose-only effect, or another doubt; inactive means no such curve, though single readings can be large; an effect the other way counts as inactive or inconclusive. Potency means the concentration at half of the fitted maximal effect.

SMILES	Sm TGR inh	Pf growth 48h	AMA1-RON2 inh	NS1 function inh	Pf growth 96h
Cc1cc(NC(=O)C2CC(=O)N(c3ccc(Cl)cc3)C2)no1 (stereo not given)	3%	-9%	9%	4%	16%
COC(=O)c1ccc(Cl)cc1NC(=O)Nc1nnc(N(C)C2CCCCC2)s1	3%	.	.	.	.
COc1ccc(NC(=O)c2cccc3ccccc23)cc1	89µM*	85%	12%	-10%	?
Cc1ccc(-n2c(=O)c3c(c4cc(C)ccc4n3C)n(CC(=O)NCc3ccccc3Cl)c2=O)cc1	8%	.	.	.	.
CCOC(=O)N1CCN(c2ncnc3c2[nH]c2ccc(OC)cc23)CC1	12%	?	8%	-53%	?
COc1ccc(N(CC(=O)Nc2ccccc2C(=O)N2CCCC2)S(=O)(=O)c2ccccc2)cc1	-10%	?	-8%	11%	17%
Cc1ccccc1CN(C)CC(=O)Nc1ccccc1-c1ccccc1	6%	?	7%	-17%	9.3µM*
O[C@H]1[C@H](O)[C@@H](O)CN2CC[C@H](O)[C@H]12	-10%	-15%	9%	8%	20%
Cc1nc(CC(=O)Nc2nccs2)cs1	11%	39%	6%	-1%	32%
CCC/C(=N\NC(=O)c1ccco1)c1ccc(Cl)s1	3%	-28%	23%	-12%	13µM*
Cc1cc(C)c(S(=O)(=O)NCc2ccccn2)c(C)c1	-7%	6%	56%	-6%	0%
Cc1ccc(CNC(=O)Cn2ccc3ccccc3c2=O)o1	32µM*	17%	?	1%	63%
COc1ccc(CCN2CC(C(=O)N(C)C3CCOCC3)CCC2=O)cc1 (stereo not given)	?	?	-13%	-8%	-23%
CSc1cccc(NS(=O)(=O)c2ccc(-c3coc(C)n3)cc2)c1	-3%	-7%	14%	3%	4.7µM*
C=CCOC(=O)C1=C[C@@H](c2ccc(Br)cc2)[C@H](CCCO)[C@@H](OCC)O1	-5%	?	7%	-5%	9.3µM*
O=C(Cc1ccc(Cl)cc1)N1CCOCC1	-17%	0%	-13%	9%	15µM*
O=S1(=O)CCN2C(c3cccc4ccccc34)=CSC2=N1	8%	-12%	7%	.	-47%[5.75 µM]
CCCc1c2c(cc3c(=O)cc(C(=O)OCC)oc13)CCCC2	-16%	.	1%	-3%	17%
Clc1cccc(CNCCCSc2nnnn2-c2ccccc2)c1	-8%	.	.	.	.
Cn1cccc1CNCCc1ccccc1	-6%	12%	.	8%	41%
CCOC(=O)c1c(N)n(Cc2ccco2)c2nc3ccccc3nc12	45µM*	?	11%	-3%	19%
COc1cc(C(=O)OCc2nc3ccsc3c(=O)[nH]2)c([N+](=O)[O-])cc1OC	-2%	-1%	-14%	.	5%
Cc1cc(C)cc(N2Cc3ccccc3C2)c1	?	.	-3%	6%	4.1µM*
CN(Cc1ccccc1)C(=O)C1CCCN1S(=O)(=O)c1ccc2c(c1)n(C)c(=O)c(=O)n2C (stereo not given)	7%	-21%	1%	1%	5%
Cc1ccc(C)c2[nH]c(=O)c(C(c3nnnn3Cc3ccco3)N3CCc4ccccc4C3)cc12 (stereo not given)	14µM*	12µM*	7%	?	6.6µM*
SMILES	Sm TGR inh	Pf growth 48h	AMA1-RON2 inh	NS1 function inh	Pf growth 96h
CCCS(=O)(=O)N1CCC(C(=O)NCc2ccccc2Cl)CC1	3%	24%	2%	6%	10µM*
CCCS(=O)(=O)c1nc(S(=O)(=O)c2ccc(C)cc2)c(N2CCc3ccccc3C2)s1	25µM*	2.3µM*	-2%[11.6 µM]	10%	?
CC1(C)CC(Nc2ccc(Nc3ccccc3)cc2)CC(C)(C)N1	6.3µM*	3.3µM*	-23%	-4%	7.4µM*
CC(NC(=O)c1ccc(CS(=O)(=O)Cc2ccccc2F)o1)c1ccc2c(c1)OCCO2 (stereo not given)	35µM*	?	7%	2%	?
CCN1/C(=C/c2cccc[n+]2C)Sc2ccc(OC)cc21	1%	1µM*	-8%	-4%	-27%
COC(=O)C1=C(c2cccc(OCc3ccccc3)c2)C[C@@H]2CC[C@H]1N2C(=O)NCc1ccc(C(C)(C)C)cc1	-1%	3.7µM*	-8%	.	?
C=CCc1cc(OC)ccc1OCCOCCN1CCc2ccccc2C1	-3%	37%[5.75 µM]	?	.	13µM*
O=C(COc1cccc2c1CCNC2=O)Nc1ccc(F)cc1	-2%	0%	-1%	.	9%
COc1ccccc1CNCC(O)Cn1c2ccccc2c2ccccc21 (stereo not given)	-1%	1.5µM*	4%	-12%	2.1µM*
COC(=O)c1cc2sccc2n1CC(=O)Nc1cccc(SC)c1	0%	-14%	-2%	13%	3.3µM*
Cn1cccc1C(=O)OCC(=O)NC1CCS(=O)(=O)C1 (stereo not given)	3%	1.5µM*	-6%	2%	18%
CC(C)[C@H](NC(=O)OCc1ccccc1)C(=O)OCC(=O)N1CCCCC1	.	.	-3%	.	.
COc1ccc(-n2nc(C(=O)NCC(=O)Nc3ccc(F)cc3)c3ccccc3c2=O)cc1	-6%	12µM*	-8%	-9%	4%
Cc1ccc2c(c1)c1c3n2CCN(C(=O)C2CC2)C3CCC1 (stereo not given)	0%	.	?	-78%	?
CC1CCc2nn(CC(=O)N3CCc4ccccc43)cc2C1 (stereo not given)	0%	.	-8%	-5%	10µM*
CC(Nc1cc(N2CCN(S(C)(=O)=O)CC2)ccc1[N+](=O)[O-])c1ccccc1 (stereo not given)	-12%	?	-11%[2.32 µM]	-2%	-5%
O=C(NCCCN1CCOCC1)c1ccccc1N1C(=O)[C@@H]2Cc3c([nH]c4ccccc34)C(c3cccc(Cl)c3)N2C1=O (stereo not given in full)	9%	?	-29%	-2%	9.3µM*
O=[N+]([O-])c1cncn1CCN1CCOCC1	.	.	15%	.	.
COc1cccc(N2CCN(C(=O)C3CCC(=O)N(C4CCCCCC4)C3)CC2)c1 (stereo not given)	-7%	8.3µM*	-12%	22%	?
O=C(Nc1sc2c(c1C(=O)NCc1ccco1)CCCC2)c1cc(=O)c2cc(Cl)ccc2o1	0%	.	.	.	.
O=C(NCc1cccnc1)C(Cl)(Cl)Cl	-1%	-13%	14%	1%	3.7µM*
Brc1ccc(-c2cn3cc(Cc4ccccc4)sc3n2)cc1	0%	.	.	.	.
CCCCN(C)CCNC(=O)c1cc(=O)[nH]c2ccc(S(=O)(=O)N3CCCCCC3)cc12	1%	.	.	.	.
Cc1ccc(C(=O)Nc2ccc(S(=O)(=O)N3CCCC3)cc2)s1	10%	?	-2%	.	13µM*
Cc1ccc(C)c(N2CCN(C(=O)CCS(=O)(=O)c3cc4c(cc3Cl)NC(=O)CO4)CC2)c1	3%	.	.	.	.
Cc1c(CNC2CCCCCC2)c(C(=O)O)c(C)n1Cc1ccc(F)cc1Cl	2%	.	.	.	.

Screening results as filed in PubChem.
